Assay [1] is described as follows: inhibitors of TNFa-induced NFkB p65 translocation, primary screen, imaging, HUVEC, MLSMR starter and 10KST1 sets (AID 438;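 active = inhibition above 20% together with a positive visual image hit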;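 also: compound added about 3h40 before a 20 min TNFalpha stimulation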;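 as to inhibition: signal is the nuclear over cytoplasmic p65 intensity ratio per well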). Conditions: HUVEC TNFa-induced p65 nuclear translocation; cell count: measured here: nuclei count (cytotoxicity indicator), at 2.08 µM; inhibition: at 2 µM, stronger effect = higher value, 0% TNFa-plus-vehicle, 100% no-TNFa wells.
A short description of assay [2]: reduction of polyQ htt aggregates in cells – imaging, exon1htt(103Q)mCFP cells, high-content imaging, primary screen (AID 483;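 active = visual image review flags a hit and inhibition of aggregation exceeds 20%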;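 also: compound exposure lasted 3 days before fixation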;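 as to nuclei count: percent of the per-plate median nuclei count of sample wells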). The note with it: exon1htt(103Q)mCFP cell line, aggregate imaging, at 2 µM; inhibition of aggregation: stronger effect = higher value; nuclei count: measured here: cell count, toxicity.
Assay [3] is described as follows: endothelial E-selectin expression blockers – imaging, HUVEC, immunofluorescence, MLSMR starter and 10KST1 sets, primary screen (AID 487;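 active = visually confirmed hit in the image check and inhibition above 20%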;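 as to inhibition: signal is fraction of cell area covered by stained E-selectin grains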;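 as to nuclei count: 100% = median nuclei count of all wells on the same plate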). Conditions: HUVEC TNFalpha-induced E-selectin immunofluorescence imaging, at 2 µM; inhibition: stronger effect = higher value; nuclei count: measured here: cell number, toxicity.
Assay [4] in a line: Primary imaging screen for DUSP6 inhibitors that restore phospho-Erk in transfected HeLa cells, chemical complementation (AID 609;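 active = compounds giving at least 50% inhibition in the cell-based MKP-3 phosphatase rescue imaging test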;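 as to inhibition: phospho-Erk level distribution per well compared with pooled transfected vehicle control wells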). Conditions: HeLa MKP-3 transfected, phospho-Erk imaging KS statistic, at 10 µM, cells stimulated with TPA for 15 min.
Assay [5] has as its target Dual specificity protein phosphatase 6 (Homo sapiens) (UniProt Q16828). The description is as above. Conditions: HeLa MKP-3 transfected, phospho-Erk imaging KS statistic; at 10 µM; stronger effect = higher value; cells stimulated with TPA for 15 min.
Assay [6] addresses Voltage-gated potassium channel subunit beta-2 (Rattus norvegicus) (UniProt P62483). Briefly: inhibitors of rat Kvbeta2 reductase activity – biochemical, NADPH fluorescence, primary screen (AID 622;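 active = fluorescence slope higher than the sample average by over 3 SD, cut at about -0.22 in these data, passing the limit was not always enough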;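 also: slope of raw intensity against log time taken from 70 to 1610 s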). The note with it: recombinant KvBeta, 4-cyanobenzaldehyde reduction, at 10 µM, stronger effect = higher value.
The target is the same in assay [7]. Briefly: enhancers of rat Kvbeta2 NADPH turnover – biochemical, NADPH fluorescence, primary screen (AID 623;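 active = NADPH fluorescence slope more negative than the mean of all samples by about 3 SD, 99.7% confidence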;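 also: fluorescence intensity change per second fitted from 20 to 320 s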). Conditions: Recombinant KvBeta, NADPH fluorescence decrease slope, 10 min; at 10 µM; stronger effect = lower value.
In assay [8] the target is Alpha-2C adrenergic receptor (Homo sapiens) (UniProt P18825). Briefly: compounds altering alpha2C-coupled GIRK flux – cell-based, HEK293 alpha2C/GIRK1/2, thallium flux, primary screen (AID 624;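 active = fluorescence slope after compound addition differing from the mean of all screened samples at 99.7% confidence, in either direction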;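 also: slope of fluorescence ratio to pre-addition baseline per second over 15 to 24 s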). Conditions: thallium flux BTC fluorescence, at 10 µM, actives lie on both sides.
Assay [9] in a line: inhibitors of larval lipid processing in zebrafish, primary screen, whole organism, PED6 fluorescence, gall bladder and intestine (AID 686;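 active = a full or partial loss of lipid-probe fluorescence in the fish gall bladder, intestine or both, judged by eye; inactive = no fluorescence loss, or compound toxic to the fish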;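 also: larvae 5 to 7 days old with five fish per well; signal comes from phospholipase A2 cleavage of quenched PED6 carried via bile; overnight exposure to compound and PED6 before scoring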). Conditions: Zebrafish larvae PED6 lipid processing, fluorescence scoring; screened at 20 µM (by protocol).
Assay [10] can be described thus: loss of swimming-algae plug formation – whole organism, Chlamydomonas reinhardtii, WT vs cilia-less mutant, absorbance, 96-well, primary screen (AID 463189).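 Also: 0% = wild type cc124 cells in DMSO and 100% = ciliumless bld1 mutant cells.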 Conditions: Chlamydomonas reinhardtii gravitaxis, OD600 absorbance, 2 days; at 10 µM; stronger effect = higher value.
Assay [11] in a line: blockers of RIG-like receptor reporter activation – cell-based, Sendai virus stimulus, luciferase, 10K MLSCN set, TLR/RLR signaling modifier project, primary screen (AID 602276;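 active = inhibition at or above 50% at 10 µM; inactive = inhibition below 50%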;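 also: firefly luciferase from ISG56 promoter only with Renilla not read in this screen; 0% = Sendai virus plus DMSO and 100% = medium plus DMSO without virus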). Conditions: HEK293 RL24 IRF3 luciferase reporter, at 10 µM, stronger effect = higher value. Background: A reporter such as luciferase makes a cellular process visible.
Assay [12] can be described thus: TLR3 IRF3 reporter activation blockers – cell-based, poly I:C stimulus, luciferase, 10K MLSCN set, primary screen (AID 602277;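 active = inhibition of the reporter signal at or above 50%; inactive = inhibition below 50%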). The note with it: HEK293-TLR3 RL24 IRF3 luciferase reporter, at 10 µM, stronger effect = higher value.
[13] abbreviates: measured here: cell density z-score.
[14] abbreviates: measured here: nuclear c-Myc green intensity z-score.
The mark [15] stands for this setting: measured here: nuclear pErk red intensity z-score, stronger effect = higher value.

Where “and” joins values, the source holds several entries; their conditions need not be identical. Equal entries are not always repeated. Calls of active or inactive are those of the source.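 The calls were made as follows, unless noted: active = inhibition at or above 50% relative to wild type and mutant plate controls; inactive = inhibition below 50%.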

Alpha-2C adrenergic receptor (Homo sapiens), sequence (P18825 whole entry, looked up): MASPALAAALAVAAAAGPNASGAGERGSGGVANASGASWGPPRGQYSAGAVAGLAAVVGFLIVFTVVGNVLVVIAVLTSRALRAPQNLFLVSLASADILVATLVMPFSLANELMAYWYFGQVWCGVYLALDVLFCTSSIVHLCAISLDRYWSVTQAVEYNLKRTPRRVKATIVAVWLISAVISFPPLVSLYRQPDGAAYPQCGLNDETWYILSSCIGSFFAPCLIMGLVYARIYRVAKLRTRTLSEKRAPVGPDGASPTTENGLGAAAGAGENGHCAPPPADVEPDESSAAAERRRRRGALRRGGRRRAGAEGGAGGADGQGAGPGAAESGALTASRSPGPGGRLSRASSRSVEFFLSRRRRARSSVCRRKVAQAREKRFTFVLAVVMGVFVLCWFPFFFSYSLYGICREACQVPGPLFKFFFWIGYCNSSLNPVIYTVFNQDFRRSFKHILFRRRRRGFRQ
Dual specificity protein phosphatase 6 (Homo sapiens), sequence (Q16828 whole entry, looked up): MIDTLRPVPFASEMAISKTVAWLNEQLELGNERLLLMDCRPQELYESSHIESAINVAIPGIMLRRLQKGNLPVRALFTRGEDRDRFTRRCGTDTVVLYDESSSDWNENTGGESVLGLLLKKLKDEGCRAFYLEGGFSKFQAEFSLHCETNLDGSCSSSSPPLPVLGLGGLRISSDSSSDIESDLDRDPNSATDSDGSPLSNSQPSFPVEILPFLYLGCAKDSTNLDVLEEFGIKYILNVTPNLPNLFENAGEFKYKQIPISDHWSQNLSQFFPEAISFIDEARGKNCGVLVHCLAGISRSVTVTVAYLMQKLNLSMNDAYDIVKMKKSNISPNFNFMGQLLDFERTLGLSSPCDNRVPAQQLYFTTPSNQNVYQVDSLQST
Voltage-gated potassium channel subunit beta-2 (Rattus norvegicus), sequence (P62483 whole entry, looked up): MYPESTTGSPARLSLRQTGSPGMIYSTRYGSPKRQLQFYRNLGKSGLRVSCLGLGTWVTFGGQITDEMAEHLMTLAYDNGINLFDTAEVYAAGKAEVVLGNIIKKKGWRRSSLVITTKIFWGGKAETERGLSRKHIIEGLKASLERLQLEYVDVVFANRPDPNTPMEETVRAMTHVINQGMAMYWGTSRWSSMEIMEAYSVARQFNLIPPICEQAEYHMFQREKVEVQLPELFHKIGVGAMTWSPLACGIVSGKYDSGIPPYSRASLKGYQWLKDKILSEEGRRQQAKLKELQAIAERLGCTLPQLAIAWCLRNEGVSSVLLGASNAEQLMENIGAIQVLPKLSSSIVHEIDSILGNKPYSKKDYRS

Turning to `CCc1cn([C@H]2C[C@H](O)[C@@H](CO)O2)c(=O)[nH]c1=O`, the cell count in [1] was 644. The inhibition (commonly the drop in the measured response relative to a control, in per cent) in [1] was -9.9% (inactive); in assay [3], -69.2% (inactive); in [5], 9.37% (inactive); in assay [10], 21.4% (inactive); in assay [11], 18.1% (inactive); in [12], 34% (inactive). In addition, in [2], the inhibition of aggregation is -3.6% (inactive). The nuclei count in assay [2] was 102%; in [3] it was 120%. The z-score in [4] (setting [13]) is -0.967; in assay [4] (setting [14]), -0.117; in assay [4] (setting [15]), 0.506. Also, in assay [6], the fluorescence slope is -0.477 (inactive). Further, the NADPH fluorescence slope in assay [7] is 5.1e-06 (inactive). Besides, the slope in assay [8] is 0.00501 (inactive). Further, the result in assay [9] was inactive.
Take `CC(C[N+](C)(C)C)OC(N)=O` (stereo not given): the cell count in [1] amounted to 492. The inhibition was 17.2% (inactive) in [1]; -25.7% (inactive) in assay [3]; 5.42% (inactive) in assay [5]; 4.16% (inactive) and 23.3% (inactive) in [10]; 14.7% (inactive) in assay [11]; 38.3% (inactive) in [12]. Moreover, in [2], the inhibition of aggregation was -16.6% (inactive). Further, the nuclei count in assay [2] was determined as 106%; in assay [3], 125%. For the same compound, the z-score was -0.295 in [4] (setting [13]), 0.566 in assay [4] (setting [14]) and -0.0176 in assay [4] (setting [15]). The fluorescence slope in assay [6] is -0.491 (inactive). The NADPH fluorescence slope in assay [7] is -6.6e-05 (inactive). Further, the slope in [8] was 0.00575 (inactive). Further, the compound was classed as inactive in assay [9].
On to `CC(=O)NCCCCCCNC(C)=O`, for which, in assay [1], the cell count is 515. In addition, the inhibition in assay [1] was -2% (inactive); in assay [3], 5.3% (inactive); in assay [5] it was 10.2% (inactive); in assay [10] it was 20.9% (inactive); in assay [11], 9.84% (inactive); in assay [12] it was 44.8% (inactive). Besides, the inhibition of aggregation in assay [2] is -11.6% (inactive). Besides, the nuclei count in assay [2] worked out at 101%; in [3] it was 114%. Also, the z-score in assay [4] (setting [13]) was -1.8; in assay [4] (setting [14]), 0.662; in assay [4] (setting [15]), 0.679. The fluorescence slope in assay [6] is -0.45 (inactive). In addition, the NADPH fluorescence slope in assay [7] is -5.8e-05 (inactive). For the same compound, the slope in assay [8] is 0.00491 (inactive). In addition, the call in assay [9] was inactive.
`C[C@]12CC[C@@H]3c4ccc(O[C@@H]5O[C@H](C(=O)O)[C@@H](O)[C@H](O)[C@H]5O)cc4CC[C@H]3[C@@H]1C[C@@H](O)[C@@H]2O`: the cell count in assay [1] came out at 606. The inhibition in assay [1] is -2.6% (inactive); in assay [3], -146% (inactive); in [5], 1.48% (inactive); in assay [10], -2.21% (inactive); in [11], 15% (inactive); in assay [12] it was 32.3% (inactive). Moreover, in [2], the inhibition of aggregation was -0.5% (inactive). Besides, the results for the nuclei count in assay [2] and in assay [3] were 90.1% and 127%, respectively. Also, the values for the z-score in assay [4] (setting [13]), in assay [4] (setting [14]) and in assay [4] (setting [15]) were 0.0825, -0.52 and -0.309, respectively. Further, the fluorescence slope in assay [6] was -0.487 (inactive). For the same compound, the NADPH fluorescence slope in [7] is -4.1e-05 (inactive). Moreover, the slope in [8] was 0.00431 (inactive). Also, in assay [9], the compound was called inactive.
As for `c1ccc(SCc2nc3ccccc3[nH]2)nc1`, the cell count in assay [1] came out at 407. For the same compound, the inhibition is -12.9% (inactive) in [1]; -65.1% (inactive) in assay [3]; 9.39% (inactive) in [5]; 13.1% (inactive) in [10]; -49.8% (inactive) in assay [11]; -119% (inactive) in assay [12]. The inhibition of aggregation in assay [2] is -9.8% (inactive). Besides, the nuclei count in assay [2] was 107%; in [3], 119%. Besides, the z-score is 0.727 in assay [4] (setting [13]), 0.54 in assay [4] (setting [14]) and -0.488 in [4] (setting [15]). Also, the fluorescence slope in assay [6] is -0.624 (inactive). Moreover, the NADPH fluorescence slope in [7] was -2.9e-05 (inactive). In addition, the slope in [8] was 0.00427 (inactive). For the same compound, the outcome in assay [9] was “inactive; toxic”.
Consider `COc1ccccc1N1CCN(CC(O)COc2cccc3ccccc23)CC1` (stereo not given), for which, in [1], the cell count was 617. Besides, the inhibition in [1] was -3.6% (inactive); in [3], -26.2% (inactive); in [5] it was 8% (inactive); in assay [10], 7.05% (inactive) and 42.9% (inactive); in assay [11], 16.5% (inactive); in assay [12] it was 36.9% (inactive). Moreover, in [2], the inhibition of aggregation was -18.7% (inactive). Further, the results for the nuclei count in assay [2] and in assay [3] were 108% and 107%, respectively. Besides, the z-score is 0.673 in assay [4] (setting [13]), -1.31 in assay [4] (setting [14]) and -2.39 in assay [4] (setting [15]). Besides, the fluorescence slope in assay [6] is -0.431 (inactive). For the same compound, the NADPH fluorescence slope in assay [7] was -7.7e-05 (inactive). For the same compound, the slope in [8] is 0.00349 (inactive). Moreover, the compound was classed as inactive in assay [9].
Regarding `CCCOc1ccc(N2C(=O)C3ON(c4ccccc4)C(c4ccc(O)c(OC)c4)C3C2=O)cc1` (stereo not given), the cell count in assay [1] amounted to 413. The inhibition in assay [1] was -5.2% (inactive); in assay [3], -53.3% (inactive); in assay [5], 7.42% (inactive); in assay [10] it was -8.77% (inactive); in [11], 16.5% (inactive); in assay [12], 16.8% (inactive). Also, the inhibition of aggregation in [2] was 2.2% (inactive). For the same compound, the nuclei count was determined as 110% in [2] and 124% in [3]. In addition, the values for the z-score in [4] (setting [13]), in assay [4] (setting [14]) and in [4] (setting [15]) were 0.885, -0.229 and -0.338, respectively. In assay [6], the fluorescence slope is -0.41 (inactive). For the same compound, the NADPH fluorescence slope in [7] is -0.0001 (inactive). For the same compound, in [8], the slope is 0.00809 (inactive). Also, in assay [9], the compound was called inactive.
Regarding `COc1ccccc1-n1c(=O)c2c3c(sc2n2c(SC(C)C)nnc12)CCC3`, the cell count in [1] is 643. Also, the inhibition was -11.3% (inactive) in [1]; -68% (inactive) in [3]; -11% (inactive) in [5]; 34.4% (inactive) in assay [10]; 0.779% (inactive) in [11]; 20.4% (inactive) in assay [12]. Also, the inhibition of aggregation in [2] is 31.3% (active). Moreover, the values for the nuclei count in [2] and in assay [3] were 93.7% and 145%, respectively. Besides, the z-score in assay [4] (setting [13]) is 1.45; in [4] (setting [14]) it was -1.07; in assay [4] (setting [15]) it was 1.13. The fluorescence slope in assay [6] was -0.248 (inactive). Besides, the NADPH fluorescence slope in assay [7] is 1.3e-05 (inactive). For the same compound, the slope in assay [8] was 0.005 (inactive). In addition, in assay [9], the result was inactive.
On to `CO[C@H]1C=CO[C@@]2(C)Oc3c(C)c(O)c4c(O)c(c(C=NN5CCN(C)CC5)c(O)c4c3C2=O)NC(=O)C(C)=CC=C[C@H](C)[C@H](O)[C@@H](C)[C@@H](O)[C@@H](C)[C@H](OC(C)=O)[C@@H]1C`, for which the cell count in assay [1] stood at 652. Besides, the inhibition is -3.9% (inactive) in [1]; -93.2% (inactive) in assay [3]; 13.3% (inactive) in assay [5]; 10.8% (inactive) in assay [10]; 33.7% (inactive) in assay [11]; 49.7% (inactive) in [12]. Besides, in assay [2], the inhibition of aggregation is -21% (inactive). Besides, the nuclei count in assay [2] was 108%; in assay [3], 125%. Besides, the z-score was -0.406 in assay [4] (setting [13]), 1.71 in [4] (setting [14]) and 0.381 in assay [4] (setting [15]). For the same compound, in assay [6], the fluorescence slope was -0.556 (inactive). Further, the NADPH fluorescence slope in [7] is 4.3e-06 (inactive). The slope in [8] is 0.00466 (inactive). In addition, in [9], the result was inactive.
Regarding `O=C1OC(c2ccc(O)cc2)(c2ccc(O)cc2)c2ccccc21`, the cell count in [1] turned out to be 608. In addition, the inhibition in [1] was -5% (inactive); in assay [3], -50.7% (inactive); in assay [5], 21.2% (inactive); in assay [10], -5.48% (inactive); in [11] it was 11.5% (inactive); in assay [12] it was 41.9% (inactive). Moreover, in assay [2], the inhibition of aggregation was 4.4% (inactive). Moreover, the figures for the nuclei count in assay [2] and in assay [3] were 77.9% and 116%, respectively. The results for the z-score in [4] (setting [13]), in assay [4] (setting [14]) and in assay [4] (setting [15]) were 2.02, -0.265 and -1.6, respectively. Besides, the fluorescence slope in assay [6] was -0.449 (inactive). In addition, the NADPH fluorescence slope in assay [7] was -6.8e-05 (inactive). Further, the slope in assay [8] was 0.00467 (inactive). Also, the outcome in [9] was inactive.

These data come from PubChem BioAssay.
